# Source: ChEMBL document CHEMBL3988442, “University of Dundee, Small-Polar-MMV Screening Library” (2021)
# Hit rate of the full screen: of about 66,000 compounds, about 960 (1.5%) showed an effect of 50% or more. This is one part of a sample in which strong results are shown more often than they occur.
# System: Trypanosoma brucei
# Experiment: Trypanosoma brucei 72 hour study
# Format: functional, organism-based
# Parameters: scale not given: in the data most compounds retested in dose-response had high values
smiles,measurement,setting,value
Cc1cc(CNC(=O)c2cc(NC(=O)C(C)C)ccc2Cl)no1,Percent Effect,"30.3 µM, […]",-13.13%
O=C(O)c1ccccc1-c1c(-c2ccccc2)ncn1CC1CCCO1 (stereo not given),Percent Effect,"30 µM, 30.03 µM",-42.19%
Cc1cc2c(=O)n3c(nc2s1)CCN(C(=O)c1nn(C)cc1Cl)CC3,Percent Effect,"30.3 µM, […]",-11.28%
CCn1ncc(-c2cc(C(F)(F)F)nc(N3CCC(N)CC3)n2)c1C,Percent Effect,"30.3 µM, […]",100.2%
CCOc1ccc(CC(=O)N2CCN(c3nccn3CC)CC2)cc1.Cl,Percent Effect,"30.3 µM, […]",9.034%
CC(C)N1CCN(C(=O)c2csc3nc(-c4ccc(Cl)cc4)cn23)CC1,Percent Effect,"30 µM, 30.03 µM",-14.99%
CN(C)CCn1ccc2cc(NC(=O)NCc3ncnn3C)ccc21,Percent Effect,"30.3 µM, […]",-3.411%
Fc1ccc(-c2cnc(C3CCNCC3)cn2)cc1,Percent Effect,"30.3 µM, […]",58.37%
Fc1cnc(N2C[C@@H]3COC[C@]3(COc3ccccn3)C2)nc1.O=C(O)C(F)(F)F.O=C(O)C(F)(F)F,Percent Effect,"30.3 µM, […]",-2.43%
O=C(O)C1CN(c2cncc(Cc3ccccc3F)n2)C1,Percent Effect,"30.3 µM, […]",-23.43%
O=c1[nH]ncc(NCCOc2ccc3c(c2)CCC3)c1Cl,Percent Effect,"30 µM, 30.03 µM",6.404%
Cc1nc(CN2CCC3(CC2)NC(=O)CC3c2ccccc2)cs1.O=C(O)C(F)(F)F (stereo not given),Percent Effect,"30.3 µM, […]",10.42%
Cc1nccn1CCCn1cncc1-c1ccc2c(c1)CC(C)N2C.Cl (stereo not given),Percent Effect,"30.3 µM, […]",-10.42%
Cl.c1ncc(-c2ccc(C3CNCCO3)nc2)cn1 (stereo not given),Percent Effect,"30.3 µM, […]",-18.07%
CN(C)c1ncc(C2Nc3cc(Cl)ccc3C3=NCCCN32)cn1.Cl (stereo not given),Percent Effect,"30.3 µM, […]",62.93%
CN(C)CC1COCCN1C(=O)C1(c2cccs2)CCCC1.O=CO (stereo not given),Percent Effect,"30.3 µM, […]",99.83%
COc1ccc(-c2c[nH]c([C@@H]3COCCN3)n2)cc1,Percent Effect,"30 µM, 30.03 µM",-38.08%
Cc1occc1C(=O)N1CCC2(CC1)CC(OCc1ccccn1)CO2.O=C(O)C(F)(F)F (stereo not given),Percent Effect,"30.3 µM, […]",-782.3%
Cl.Cl.O=C([C@@H]1CSCN1)N1CC2(CCNCC2)c2cc(Cl)ccc21,Percent Effect,"30.3 µM, […]",-15.46%
CC1(C)CC(N(Cc2ccncc2)Cc2cccnc2)CC(C)(C)N1.O=C(O)CC(O)(CC(=O)O)C(=O)O,Percent Effect,"30.3 µM, […]",3.133%
CC(C)OCCCN(Cc1ccncc1)Cc1cc(F)ccc1F.Cl,Percent Effect,"30.3 µM, […]",-3.291%
COc1ccc(OC)c([C@@H]2N[C@H](c3nccs3)Cc3ccsc32)c1,Percent Effect,"30.3 µM, […]",15.15%
Cc1nc[nH]c1CN1CCN(C(=O)CN2CCCC2)[C@H]2CS(=O)(=O)C[C@H]21,Percent Effect,"30 µM, 30.03 µM",8.106%
O=C(O)C(F)(F)F.O=C(O)C(F)(F)F.O=C(O)CN1CCCC2(CCN2Cc2cccc(F)c2)C1 (stereo not given),Percent Effect,"30.3 µM, […]",-49.81%
CC(C)c1nnc2ccc(N3CCC(C(=O)Nc4nccs4)CC3)nn12,Percent Effect,"30 µM, 30.03 µM",61.33%
O=C(C1CCOCC1)N1CCO[C@H]2[C@H](OCc3ccncc3)CC[C@@H]21.O=C(O)C(F)(F)F,Percent Effect,"30 µM, 30.03 µM",-17.19%
COc1ccc(-c2cc(CN)nc3ccnn23)cc1.Cl,Percent Effect,"30.3 µM, […]",-10.95%
FC1(F)CCN(Cc2cccnc2)CC12CCN(c1ccccc1)C2.O=C(O)C(F)(F)F.O=C(O)C(F)(F)F.O=C(O)C(F)(F)F (stereo not given),Percent Effect,"30.3 µM, […]",100.3%
O=C(c1ccncc1)N1C[C@@H]2CC[C@H](C1)N(S(=O)(=O)c1cccnc1)C2,Percent Effect,"30 µM, 30.03 µM",-9.354%
CCN1CCC(NC(=O)c2ccc(F)cc2I)CC1,Percent Effect,"30 µM, 30.03 µM",29.33%
Cc1cc(CN2CCC(CNS(=O)(=O)c3ccccc3F)CC2)c(C)o1,Percent Effect,"30.3 µM, […]",3.502%
CN1C(=O)CC(c2cnn(C)c2)C12CCN(CC1CCOCC1)CC2.O=C(O)C(F)(F)F (stereo not given),Percent Effect,"30.3 µM, […]",-2.852%
Cc1noc(C)c1CN1CCn2cc(CN3CCCC3)nc2C1.O=C(O)C(F)(F)F.O=C(O)C(F)(F)F,Percent Effect,"30.3 µM, […]",0.2362%
Cc1ccc(CN2CCc3ncnc(-c4ccncc4)c3CC2)o1.O=C(O)C(F)(F)F.O=C(O)C(F)(F)F,Percent Effect,"30.3 µM, […]",-37.96%
Nc1ncncc1-c1noc([C@@H]2CCCN2CCCc2ccccc2)n1,Percent Effect,"30.3 µM, […]",101.5%
Nc1ncncc1-c1noc([C@@H]2CCCN2Cc2cccnc2)n1,Percent Effect,"30.3 µM, […]",-3.258%
Nc1ncncc1-c1noc([C@@H]2CCCN2CC2CC2)n1,Percent Effect,"30.3 µM, […]",-4.914%
O=C(O)C(F)(F)F.O=C(O)C(F)(F)F.c1cncc(-c2nnn3c2COCC(CNC2CCOCC2)C3)c1 (stereo not given),Percent Effect,"30 µM, 30.03 µM",-0.7004%
CC(=O)N1C[C@@H](c2ccsc2)[C@@H]2CN(Cc3ccccc3)CC[C@@H]21,Percent Effect,"30 µM, 30.03 µM",3.298%
COc1cccc(CN2CC[C@H]3[C@@H](C2)[C@H](c2ccsc2)CN3C(C)=O)c1,Percent Effect,"30.3 µM, […]",-3.85%
COc1cccc([C@H]2CN(C(C)=O)[C@@H]3CCN(Cc4ccsc4)C[C@H]23)c1.Cl,Percent Effect,"30.3 µM, […]",96.3%
Cc1nnsc1C(=O)N1C[C@H]2CC[C@@H]1CN(c1cnccn1)C2,Percent Effect,"30 µM, 30.03 µM",0.47%
Cc1cnc2c(c1NCc1cccnc1)c(=O)n(C)c(=O)n2C,Percent Effect,"30 µM, 30.03 µM",-45.54%
CCc1noc(CN2CCN(C(=O)C3CC3)CC2)n1,Percent Effect,10 µM,-20.32%
CCCS(=O)(=O)NCc1nc(C)cc(N2CCCC2)n1,Percent Effect,"30 µM, 30.03 µM",60.24%
CCS(=O)(=O)NCc1nc(C)cc(N2CCCCC2)n1,Percent Effect,"30 µM, 30.03 µM",-14.09%
O=S(=O)(Cc1ccccc1)NCc1nnc2n1CCC2,Percent Effect,"30 µM, 30.03 µM",-38.65%
CCS(=O)(=O)NCc1nc(C)cc(N2CCOCC2)n1,Percent Effect,"30 µM, 30.03 µM",-12.8%
Cc1cc(N2CCCC2)nc(CNS(=O)(=O)Cc2ccccc2)n1,Percent Effect,"30 µM, 30.03 µM",99.66%
CCS(=O)(=O)NCc1nc(C)cc(N2CCCC2)n1,Percent Effect,"30 µM, 30.03 µM",4.691%
O=C1[C@H]2CC[C@H](CN(Cc3nnc(C4CC4)o3)C2)N1Cc1cscn1,Percent Effect,"30 µM, 30.03 µM",-30.68%
CCN1CCOCC12CCN(C(=O)C1CCC1)CC2.O=C(O)C(F)(F)F,Percent Effect,"30.3 µM, […]",-58.96%
Cc1ccc(F)cc1NS(=O)(=O)c1cc2c(c(C(=O)O)c1)OCCO2,Percent Effect,"30.3 µM, […]",-13.96%
O=C(O)C(F)(F)F.O=C(c1ccco1)N1C[C@H]2CCCN(Cc3nccs3)[C@H]2C1,Percent Effect,"30 µM, 30.03 µM",20.08%
CC(=O)N1CCCC1c1cccc(Cc2ccccc2F)n1 (stereo not given),Percent Effect,"30.3 µM, […]",99.36%
COCC(=O)N1CCCC1c1cccc(Cc2ccccc2F)n1 (stereo not given),Percent Effect,"30.3 µM, […]",-5.491%
CN1CCC(c2cccc(Cc3ccc(C(F)(F)F)cc3)n2)CC1,Percent Effect,"30.3 µM, […]",100.8%
CC(=O)N1CCCC1c1cccc(Cc2ccc(F)cc2)n1 (stereo not given),Percent Effect,"30 µM, 30.03 µM",14.65%
CC(=O)N1CCCC1c1cccc(NCc2ccccc2F)n1 (stereo not given),Percent Effect,"30.3 µM, […]",-16.97%
CN1CCCC1c1cccc(Cc2ccc(F)cc2)n1 (stereo not given),Percent Effect,"30.3 µM, […]",99.38%
CN(C)C(=O)CN1CCC(c2cccc(Cc3ccc(F)cc3)n2)CC1,Percent Effect,"30.3 µM, […]",-2.775%
CN(C)C(=O)CCc1cncc(C2CCCN2Cc2ccccn2)n1 (stereo not given),Percent Effect,"30.3 µM, […]",-6.842%
CN1CCC(c2cccc(Cc3ccc(F)cc3)n2)CC1,Percent Effect,"30.3 µM, […]",22.86%
CN(C)C(=O)CN1CCCC1c1cccc(Cc2ccccc2F)n1 (stereo not given),Percent Effect,"30.3 µM, […]",100.6%
CN1CCC(c2cccc(Cc3ccccc3)n2)CC1,Percent Effect,"30.3 µM, […]",2.73%
CC(=O)N1CCCC1c1cccc(Cc2ccccc2Cl)n1 (stereo not given),Percent Effect,"30.3 µM, […]",2.284%
CN(C)c1nc(NCCCN2CCc3ccccc32)ncc1F,Percent Effect,"30 µM, 30.03 µM",-2.481%
CC1CCN(c2ncc3c(n2)CN(Cc2cccc(F)c2)C3=O)CC1,Percent Effect,"30 µM, 30.03 µM",-36.51%
Cl.c1cn(-c2cnc(C3CCCNC3)cn2)cn1 (stereo not given),Percent Effect,"30.3 µM, […]",-22.3%
Cc1ccnc(NC(=O)C2CCN(CCCn3ccnc3)CC2)c1,Percent Effect,"30 µM, 30.03 µM",-9.272%
Cc1ncn(CCNC(=O)Nc2ccc(OC(F)(F)F)cc2)c(=O)c1C,Percent Effect,"30 µM, 30.03 µM",-6.151%
Cc1cc(C2CCCN(Cc3nc(Cc4ccccc4)no3)C2)n[nH]1 (stereo not given),Percent Effect,"30 µM, 30.03 µM",-33.51%
Cc1ccc(CN2CCC3(CC2)CC(N2CCN(C)CC2)CO3)s1.O=C(O)C(F)(F)F.O=C(O)C(F)(F)F.O=C(O)C(F)(F)F (stereo not given),Percent Effect,"30.3 µM, […]",-296.4%
Cc1cncc(C(=O)N2CC[C@@]3(C[C@H](NS(C)(=O)=O)CCO3)C2)c1.O=C(O)C(F)(F)F,Percent Effect,"30.3 µM, […]",-90.12%
CCN1CCCn2c(nc(CNC(=O)c3cnoc3C)cc2=O)C1.O=C(O)C(F)(F)F,Percent Effect,"30 µM, 30.03 µM",9.742%
CN(C)S(=O)(=O)N1CCCC(c2cccc(Cc3ccccc3)n2)C1 (stereo not given),Percent Effect,"30 µM, 30.03 µM",-81.93%
CN(C)S(=O)(=O)N1CCCC(c2cccc(Cc3ccc(Cl)cc3)n2)C1 (stereo not given),Percent Effect,"30.3 µM, […]",99.29%
CN(C)S(=O)(=O)N1CCCC(c2cccc(Cc3ccccc3F)n2)C1 (stereo not given),Percent Effect,"30.3 µM, […]",46.46%
CN1CCCC1c1cccc(Cc2ccccc2F)n1 (stereo not given),Percent Effect,"30.3 µM, […]",101.4%
Fc1cccc(Cc2cncc(C3CCCN3C3CCOCC3)n2)c1 (stereo not given),Percent Effect,"30.3 µM, […]",9.592%
CS(=O)(=O)N1CCCC1c1cccc(Cc2ccccc2F)n1 (stereo not given),Percent Effect,"30.3 µM, […]",0.4351%
CN(C)S(=O)(=O)N1CCCC(c2cccc(Cc3ccc(F)cc3)n2)C1 (stereo not given),Percent Effect,"30.3 µM, […]",41.5%
c1ccc(Cc2cccc(C3CCCN3C3CCOCC3)n2)cc1 (stereo not given),Percent Effect,"30.3 µM, […]",101%
c1ccc(Cc2cncc(C3CCCN3C3CCOCC3)n2)cc1 (stereo not given),Percent Effect,"30.3 µM, […]",-18.14%
COCCCNc1c(-c2ccc(Cl)cc2)c(=O)c1=O,Percent Effect,"30.3 µM, […]",13.47%
O=C(c1cnccn1)N1CCCC(Cc2cccc3ncccc23)C1 (stereo not given),Percent Effect,"30.3 µM, […]",-10.31%
CN(C)C(=O)[C@@H]1CCO[C@@H]2CCN(CCOCc3ccccc3)C[C@H]21.O=C(O)C(F)(F)F,Percent Effect,"30.3 µM, […]",-3.678%
CC(C)(C)c1nc(NS(=O)(=O)c2ccccc2F)no1,Percent Effect,"30 µM, 30.03 µM",-17.01%
O=C(NCC1CC1)C1CCC2(CCN(C(=O)c3ccncc3)CC2)O1.O=C(O)C(F)(F)F (stereo not given),Percent Effect,"30.3 µM, […]",-42.23%
Cc1noc(C)c1CN1CCO[C@H]2[C@H](Oc3ncccc3F)CC[C@@H]21.O=C(O)C(F)(F)F.O=C(O)C(F)(F)F,Percent Effect,"30 µM, 30.03 µM",-9.669%
CCCN(CCc1ccccn1)C(=O)CCc1cnn(C)c1,Percent Effect,"30 µM, 30.03 µM",-34.35%
CCN(CC)Cc1ccc(C(=O)N2CCCC2Cn2cccn2)cc1 (stereo not given),Percent Effect,10 µM,-13.25%
CCc1cnc(CN(C)C2CCN(CC(=O)Nc3nccs3)C2)o1 (stereo not given),Percent Effect,10 µM,-37.99%
COc1ccc(N2Cc3nc(=O)n(Cc4cccc(F)c4)n3C2=O)cc1,Percent Effect,"30 µM, 30.03 µM",-5.99%
CCN1CCn2c(C)cnc2C12CCN(C(=O)NCC(C)C)CC2.O=C(O)C(F)(F)F,Percent Effect,"30.3 µM, […]",-30.2%
